The record followed here is PubChem BioAssay (EPA / NIEHS).

Structures are written as SMILES. The source made the active and inactive calls. How the source made its calls: active means hit-call score of the fitted dose curve at least 0.9, where 1 is the maximum; inactive means score below 0.9.

A short description of this experiment: CCTE_Harrill_HTTr_Apoptosis_MCF7: CCTE's 6-hour Apoptosis Assessment for the High-Throughput Transcriptomics (HTTr) Platform, in MCF-7 cells cultured in DMEM + 10% fetal bovine serum, Harrill Lab (AID 2284011). An excerpt: This is a cell-based assay that evaluates apoptosis using high content imaging to evaluate activation of caspase-3/7 using the CellEvent Caspase 3/7 Green detection reagent in 384-well format.One of seven assay components measured from the CCTE_Harrill_HTTr_Apoptosis assay. This was part of a full screening experiment. This is a cell-based assay that evaluates apoptosis in MCF-7 cells cultured in DMEM + 10% fetal bovine serum. High content imaging is used to evaluate activation of caspase-3/7 using the CellEvent Caspase 3/7 Green detection reagent. Measurements are taken at 6 hours after chemical dosing in 384-well format.The assay component endpoint CCTE_Harrill_HTTr_Apoptosis_MCF7 was analyzed with bidirectional fitting relation to DMSO as the negative control and baseline of activity. Using a type of viability reporter, gain-of-signal activity can be used to evaluate activation of caspase-3/7 using the CellEvent Caspase 3/7 Green detection reagent to understand changes in apoptosis. To generalize the intended target to other relatable targets, this assay endpoint is annotated to cell cycle, where the subfamily is apoptosis.
Chemicals were tested in MCF7 cells in an eight point dilution series with a six hour exposure duration.
Consider `CCCC1O[C@@H]2C[C@H]3[C@@H]4CCC5=CC(=O)C=C[C@]5(C)[C@H]4[C@@H](O)C[C@]3(C)[C@]2(C(=O)CO)O1` (stereo not given in full), for which the outcome was inactive. The value for `OC[C@H]1O[C@@H](Oc2ccc(O)cc2)[C@H](O)[C@@H](O)[C@@H]1O` was “inactive”; that for `Brc1ccc(Br)c(Br)c1` was “inactive”; that for `O=C(O)CCCCCCCCCCCC(=O)O` was “inactive”. The value for `Clc1ccc(C(c2ccccc2Cl)C(Cl)Cl)cc1` (stereo not given) was “inactive”; that for `Cc1ccc(N)c(S(=O)(=O)O)c1` was “inactive”. `COC(=O)Nc1ccc(Cl)c(Cl)c1`: the outcome was inactive. On to `C=C1CC[C@H](O)C/C1=C/C=C1\CCC[C@]2(C)[C@@H]([C@H](C)/C=C/[C@H](C)C(C)C)CC[C@@H]12`, for which the outcome was inactive.

Turning to `CC(C)(CO)[C@@H](O)C(=O)NCCC(=O)O`, the outcome was inactive. The value for `CCCC(=O)OCCc1ccccc1` was “inactive”; that for `C=CCOC(=O)CCCCCC` was “inactive”; that for `CC(=O)CC(=O)Nc1ccccc1` was “inactive”. Take `CCCCC1(COC(=O)CCC(=O)O)C(=O)N(c2ccccc2)N(c2ccccc2)C1=O`: the result was inactive.

For `CCCN(CCC)S(=O)(=O)c1ccc(C(=O)O)cc1`, the outcome was inactive. With `CS(=O)(=O)OCCCCOS(C)(=O)=O`, the result was inactive. The value for `O=c1c(O)c(-c2ccc(O)cc2)oc2cc(O)cc(O)c12` was “inactive”; that for `COC(=O)c1ccc(C)cc1C1=NC(C)(C(C)C)C(=O)N1` (stereo not given) (tested in a mixture with another compound) was “inactive”; that for `O=C(O)c1ccc(O)cc1` was “inactive”. The value for `CC1CCC(C(C)C)C(O)C1` (stereo not given) was “inactive”; that for `Cc1[nH]c(=O)c(C#N)cc1-c1ccncc1` was “inactive”.

On to `CN(c1nccc(=O)[nH]1)C1CCN(c2nc3ccccc3n2Cc2ccc(F)cc2)CC1`, for which the outcome was inactive.

As to `CCCSc1ccc2nc(NC(=O)OC)[nH]c2c1`, the outcome was inactive.

On to `CC(=O)Nc1ccc(C(=O)CCl)cc1`, for which the outcome was inactive. Turning to `CCOC(=O)c1ccc(N)cc1`, the result was inactive. The value for `O=c1[nH]c(=O)c2cn[nH]c2[nH]1` was “inactive”; that for `CCc1ccc(O)cc1` was “inactive”; that for `Cc1ccc(S(N)(=O)=O)cc1` was “inactive”. The value for `CC(CN=Cc1ccccc1O)N=Cc1ccccc1O` (stereo not given) was “inactive”; that for `c1ccc2[nH]cnc2c1` was “inactive”; that for `CC1(C)C2=CCCC(C)(C)[C@]23CC[C@H]1C3` was “inactive”. The value for `CCCCCCOC(=O)CCC` was “inactive”; that for `O=P(O)(O)O` was “inactive”.

Regarding `C1=CC2C3C=CC(C3)C2C1` (stereo not given), the result was inactive. Take `CS(=O)(=O)c1ccc(Cl)cc1`: the result was inactive. The value for `CC1(C)O[C@@H]2C[C@H]3[C@@H]4CCC5=CC(=O)C=C[C@]5(C)[C@@]4(F)[C@@H](O)C[C@]3(C)[C@]2(C(=O)CO)O1` was “inactive”. The value for `Nc1ccccc1[N+](=O)[O-]` was “inactive”. The value for `O=C1c2ccccc2C(=O)c2c(O)ccc(O)c21` was “inactive”. In the case of `CC(C)c1ccccc1O`, the outcome was inactive. The value for `CC(C)CCCCCCCCCCCCCCC(=O)O` was “inactive”; that for `CCC(C)=O` was “inactive”.
